Reference: PubChem BioAssay AID1117361 (Southern Research Institute, 2015)
Out of some 3,600 compounds screened, about 900 (25%) were called active. How the calls were made is not given here. These entries were drawn from the full list. Entries that show only a call come without a potency. Potency and affinity values are given separately.

Target: Protein Tat (Human immunodeficiency virus type 1 group M subtype B (isolate HXB2)) (UniProt P04608)
Assay: HIV-1 Tat–TAR interaction blockers – biochemical, fluorescence polarization, FAM-labeled TAR RNA, counter-screen for Vif-APOBEC3G degradation inhibitor project, dose response (AID 1117361)
Details: Tat-TAR RNA binding; series mostly up to 100 µM

SMILES | outcome
N=C1C(c2nc3ccccc3c(=O)[nH]2)=C(O)CN1c1ccccc1 | inactive
O=C(Nc1ccc2c(c1)OCCO2)C1CCC1 | inactive
C/C(=N\OCC(=O)Nc1ccc2c(c1)OCCO2)c1ccc2c(c1)OCCO2 | inactive
COc1ccc(-c2cc(C(=O)NCCCn3ccnc3)no2)cc1OC | inactive
O=C(CSc1nnc(CCCO)n1-c1ccccc1)NCCc1ccccc1 | inactive
CCc1ccc(N(C2C=CS(=O)(=O)C2)S(=O)(=O)c2ccc(C)cc2)cc1 (stereo not given) | inactive
O=C(c1cnn2c(C(F)F)cc(C3CC3)nc12)N1CCc2ccccc2C1 | inactive
Cc1cc(F)ccc1S(=O)(=O)Nc1ccccc1C(=O)Nc1ccc2[nH]c(=O)[nH]c2c1 | inactive
Cc1ccccc1OCC(=O)NN1Cc2ccccc2C1=N | inactive
CN(C)CCNC(=O)C(=O)c1c(-c2ccccc2)cc2ccccn12 | inactive
CCN1C(=O)c2ccccc2S(=O)c2ccc(C(=O)NC3CC3)cc21 (stereo not given) | inactive
CCCCC(=O)NCCNC(=O)c1cc(OCC(F)(F)F)ccc1OCC(F)(F)F | inactive
CC(C)NC(=O)c1cc(-c2ccco2)nn1-c1ccc(Cl)cc1 | inactive
COc1ccccc1NC(=O)N1CCCC1C(=O)NC1CCCCC1 (stereo not given) | inactive
Cc1[nH]c(=O)nc(NN=Cc2ccc(Cl)cc2)c1C(=O)Nc1ccc(Cl)cc1 | inactive
CN1C(=O)CSc2ccc(NC(=O)NCc3cccnc3)cc21 | inactive
Nc1c2c(nc3ccccc13)CCC2 | inactive
O=C(Nc1nc2ccc(Cl)cc2s1)C1CCCO1 (stereo not given) | inactive
COc1cc(NC(=O)c2cccs2)c(OC)cc1NC(=O)CCn1nnc2ccccc21 | inactive
O=C(N/N=C/c1ccc(OC(=O)c2cccs2)cc1)c1cccc(F)c1 | inactive

SMILES | outcome
O=C(CS(=O)(=O)c1cn(Cc2ccc(F)cc2)c2ccccc12)N1CCCCC1 | inactive
O=C(Nc1ccccc1-c1nnn(CC(=O)N2CCc3ccccc3C2)n1)C1CCC1 | inactive
CNc1nc(Sc2cccc(C(F)(F)F)c2)cc(C(F)(F)F)n1 | inactive
CC(=O)n1nc(-c2ccc(Cl)cc2)nc1NCc1ccco1 | inactive
O=C1CSC(c2nn(-c3ccccc3)cc2-c2cc3ccccc3oc2=O)N1Cc1ccco1 (stereo not given) | inactive
O=C(CCN1C(=O)c2ccccc2C1=O)NCc1ccco1 | inactive
CC(=O)N1CCCc2cc(S(=O)(=O)N(C)CCC#N)ccc21 | inactive
CCOC(=O)c1c(NC(=O)CCN2CCOCC2)sc(C)c1-c1ccccc1 | inactive
CCc1c(C)[nH]c(=S)c(C#N)c1C | inactive
O=C(NCc1ccc(F)cc1)C1CCCN1C(=O)NCc1ccccc1 (stereo not given) | inactive
CCCC(c1nnnn1CC(=O)OCC)N(Cc1cc2c(C)cc(C)cc2[nH]c1=O)C1CCCC1 (stereo not given) | inactive
O=C(c1ccco1)N1CCN=C1SCc1ccccc1F | inactive
Cc1ccccc1S(=O)(=O)Cc1ccc(C(=O)NCCCN2CCC(C)CC2)o1 | inactive
O=C(CCCCl)Nc1nc(-c2ccc3c(c2)OCCO3)cs1 | inactive
CN(C)C(=O)c1cc(Cl)ccc1Sc1cc(Cl)ccc1Cl | inactive
COC(C[C@H]1O[C@@H]1[C@@H](O)COCc1ccccc1)OC | inactive
N#Cc1nc(Cc2cccc3ccccc23)oc1NCc1ccc(F)cc1 | inactive
Cc1nc(C(=O)N(C)C)nn1-c1cc(Cl)cc(Cl)c1 | inactive
CCC(=O)Nc1nc2ccc(NC(C)=O)cc2s1 | inactive
CC(C)c1ccccc1N1CC(C(=O)O)CC1=O (stereo not given) | inactive

SMILES | outcome
COc1ccc(/C(O)=C2/C(=O)C(=O)N(c3ccccn3)C2c2ccc(F)cc2)cc1 (stereo not given) | inactive
COc1cc(C2C(C(=O)c3ccco3)=C(O)C(=O)N2c2cc(C)on2)cc(Br)c1O (stereo not given) | inactive
O=C(C1CCCC1)N1CCCC(Nc2ccc(F)cc2)C1 (stereo not given) | inactive
O=C(c1cc(-c2cccs2)on1)N1CCCCC1 | inactive
COc1ccccc1N1CCN(C(=O)c2cc(-c3cccs3)on2)CC1 | inactive
COc1cccc2sc(N(C)c3ccccc3)nc12 | inactive
CC1CCN(S(=O)(=O)c2cc(Br)cc(C(=O)NC3=NCCS3)c2)CC1 | inactive
C=CCNC(=O)c1ccncc1 | inactive
COc1cc(/C=N/NC(=O)c2ccc(NS(=O)(=O)c3cccs3)cc2)cc(OC)c1O | inactive
CCn1cc(C(=O)N2CCOCC2)c(=O)c2cc(S(=O)(=O)N(C)C3CCCCC3)ccc21 | inactive
CSc1cccc(NC(=O)CN(c2cc(C)ccc2C)S(C)(=O)=O)c1 | inactive
CSc1cccc(NC(=O)C(C)C)c1 | inactive
CCOC(=O)C1CCN(C(=O)c2ccc(Cl)c(S(=O)(=O)N3CCOCC3)c2)CC1 | inactive
O=C(N/N=C/c1ccc(F)cc1)c1ccc(Br)cc1 | inactive
CSCC[C@H](NC(=O)NCc1ccccc1F)C(=O)O | inactive
O=C(O)c1ccccc1NS(=O)(=O)c1ccccc1C(F)(F)F | inactive
COc1ccc(NC(=O)c2cccnc2C(=O)O)c(OC)c1 | inactive
Cc1cc(=O)[nH]c2c1c(C)nn2C1CCCC1 | inactive
Cc1ccc2c(c1)c(=O)c1c3n2CCN(C(=O)CCl)C3CC1 (stereo not given) | inactive
O=C(COC(=O)c1ccccc1OC(F)F)Nc1ccc2[nH]c(=O)[nH]c2c1 | inactive
